Source: publication PMC7819943, “Rice protein-binding microarrays: a tool to detect cis-acting elements near promoter regions in rice”
The full ranking holds about 68,000 sequences; the median of “fluorescence intensity (a.u.)” is about 9,100, and the highest 2% start at about 16,000. This is one part of a sample in which the highest values are shown more often than they occur.

molecular target: OsWRKY34 (Oryza sativa, UniProt Q0JBA9 1-250); assay: protein-binding microarray (RPBM); PBS, 2% BSA, 51.3 ng/ul salmon testes DNA, 50 uM zinc acetate, 200 nM TF, 25 C, 1 h; high values mean tight binding; conditions: protein: recombinant; tags: N-terminal polyhistidine and DsRed monomer fusion (pET32a); label: CyDye5-dUTP incorporated in the synthesized complementary strand; 3' TTTTT single-stranded linker to array surface; dsDNA, one strand shown
Sequence (Q0JBA9 entry or part of it): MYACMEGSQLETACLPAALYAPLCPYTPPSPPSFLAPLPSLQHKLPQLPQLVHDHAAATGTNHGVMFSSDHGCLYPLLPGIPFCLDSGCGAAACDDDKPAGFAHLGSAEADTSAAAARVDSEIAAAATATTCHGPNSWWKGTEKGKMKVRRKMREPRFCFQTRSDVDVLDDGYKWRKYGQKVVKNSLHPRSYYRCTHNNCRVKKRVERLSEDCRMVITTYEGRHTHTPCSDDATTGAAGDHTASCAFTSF
Outline: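 An Axon 4000B scanner gave the binding signal as per-feature fluorescence intensity in arbitrary units. This followed washing of a custom Agilent array that had been incubated for 1 h at 25 °C with 200 nM protein in PBS, 2% BSA, salmon testes DNA and 50 µM zinc acetate. The proteins were transcription factors fused at the N-terminus to polyhistidine and DsRed, expressed in E. coli BL21-CodonPlus and purified on Ni–NTA.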

Sequence | binding signal
CGAGGTCGTTTGGTTTTCTTTTCCTTTTTGGTTGTGTGTTCGGAGTCACCTAGTGCAG | 9070 fluorescence intensity (a.u.)
AAGATAGATGCCACTAATTTTTACACTGTATTTTGTAACTCGGAGTCACCTAGTGCAG | 8290 fluorescence intensity (a.u.)
TATATATATATATATATATATATATAGAAATTAAGTCAAACGGAGTCACCTAGTGCAG | 8940 fluorescence intensity (a.u.)
AACCCACAATTACGCGGCGGTGCATTCTCGTTGCTTTGACCGGAGTCACCTAGTGCAG | 11400 fluorescence intensity (a.u.)
AGCTTCCTCCGTTTTTTTCTTTCTTTCTTTCTTTTTTTTTCGGAGTCACCTAGTGCAG | 11800 fluorescence intensity (a.u.)
TGCCAAGGACTGCATCTTCATCATTGCCTGGGTGTCCACCCGGAGTCACCTAGTGCAG | 8700 fluorescence intensity (a.u.)
CTTTTTTGGGTGATTTTTTTTCACTTGGGGTGGGTGATAACGGAGTCACCTAGTGCAG | 21800 fluorescence intensity (a.u.)
CTCCTCATCCATCCACCACACCACTTGCCTCCAAACAAAACGGAGTCACCTAGTGCAG | 9340 fluorescence intensity (a.u.)
TCACCCACCTGTTGACTACCATCACCACTCCTCGTCTGGACGGAGTCACCTAGTGCAG | 8590 fluorescence intensity (a.u.)
ACGCTGTTGATTTTTTTAAACATGTTTGACCGTTCGTCTTCGGAGTCACCTAGTGCAG | 13200 fluorescence intensity (a.u.)
TTGTATGATGCCGTTGATTTTTTTTGTCTAACGTTTAACCCGGAGTCACCTAGTGCAG | 8360 fluorescence intensity (a.u.)
ATCAAACCACTTCCATCTCTCAATTCTCAAGCACACACACCGGAGTCACCTAGTGCAG | 8310 fluorescence intensity (a.u.)
CGCATATATATCTCTCTTTGCATCTGTACTCATCGAATCTCGGAGTCACCTAGTGCAG | 8640 fluorescence intensity (a.u.)
AATCTACACTAATTCTTCTGGTCTACACATTAAGTTATGACGGAGTCACCTAGTGCAG | 8670 fluorescence intensity (a.u.)
GTGGCAATGCAAACTCGTCTTGGAACCCACTGCTTTGCCTCGGAGTCACCTAGTGCAG | 8192 fluorescence intensity (a.u.)
GTGGTGGAGGAGGAGGAGGAGGATGAGGAGGAAGCGGCTGCGGAGTCACCTAGTGCAG | 8570 fluorescence intensity (a.u.)
TTGGATCGTTTGCTTTTCTTTGCCTTTCTTTTGGATTTCTCGGAGTCACCTAGTGCAG | 11700 fluorescence intensity (a.u.)
TTTTTTTTTCCTTTTGCTGACATGCATTATGTTTTCTATTCGGAGTCACCTAGTGCAG | 10000 fluorescence intensity (a.u.)
CCCACCTCGCCTTTCGATTGCGCGATCACCCACCTTTATACGGAGTCACCTAGTGCAG | 10000 fluorescence intensity (a.u.)
GGATTCGGAGGCGGGTGGGAGTGGGAGAGTGAGAGGGGCTCGGAGTCACCTAGTGCAG | 16200 fluorescence intensity (a.u.)
GCGCGCGTCCCGTCACGTCTTTTCTCCTCGCCTATATGCCCGGAGTCACCTAGTGCAG | 9050 fluorescence intensity (a.u.)
AAAAATATTTGACAGCGTTGACTTTTTAGTGCGTATTTGACGGAGTCACCTAGTGCAG | 42800 fluorescence intensity (a.u.)
ATACTTAATTAATCATTCGCTAATGGACCACTCTGTTTTCCGGAGTCACCTAGTGCAG | 8430 fluorescence intensity (a.u.)
GGGTTTTTGGTTTTGGTTTTGATTTTGATTTTGATTTTGACGGAGTCACCTAGTGCAG | 16400 fluorescence intensity (a.u.)
GTCAACGATCCGGCGTCTGTTCCACTTCTACCCTCCCATCCGGAGTCACCTAGTGCAG | 8250 fluorescence intensity (a.u.)
GGCGGTGGCGGTGACGGTGGAGGTGGAGGCGGTGTGGCATCGGAGTCACCTAGTGCAG | 8420 fluorescence intensity (a.u.)
TGCCACCACCTTACCCTTTGCCAACATGCATCCGCTCCAACGGAGTCACCTAGTGCAG | 19100 fluorescence intensity (a.u.)
TTTTTCGTTTCCTTTCCGTGTTCTTTTTTTTTTCTTCCATCGGAGTCACCTAGTGCAG | 10100 fluorescence intensity (a.u.)

Sequence | binding signal
GAGATAGATGGGCCTGAAATGCGCCGATGGTCAGGCCTGCCGGAGTCACCTAGTGCAG | 8190 fluorescence intensity (a.u.)
CTCTCTTTCTCTTCCATTTCTTGAAACTTGTATGGAGGTTCGGAGTCACCTAGTGCAG | 9410 fluorescence intensity (a.u.)
CGTGGAGAGGATTTGAGTGCCTTTTTTGGAGTTTGAGGGGCGGAGTCACCTAGTGCAG | 9570 fluorescence intensity (a.u.)
CATCGTTGAACTTTATCGTGCCCTTCACACCATTCCGTCGCGGAGTCACCTAGTGCAG | 8130 fluorescence intensity (a.u.)
TTACCTTAGATTTGGTAGGGCTGGTTAGGGCTGGTTGGAGCGGAGTCACCTAGTGCAG | 8680 fluorescence intensity (a.u.)
ACAATCCATTTTATTCCAACAGATATATACACGGGGACAACGGAGTCACCTAGTGCAG | 8410 fluorescence intensity (a.u.)
CACTACTATCTGCCTCACCGTTAACCCTACCGAATAAATTCGGAGTCACCTAGTGCAG | 8880 fluorescence intensity (a.u.)
GCGGCGGTGGTTAGGGTTTGGGGCTCGTCGGCGTCGGCGACGGAGTCACCTAGTGCAG | 10900 fluorescence intensity (a.u.)
ACCATCAAGTTCTGCTTTTCTTCCCCATGTTTTTTTGCCCCGGAGTCACCTAGTGCAG | 10700 fluorescence intensity (a.u.)
TCCCCGTTACCGAGCGCCGCCGCCTCCGCCTCCACCTCTACGGAGTCACCTAGTGCAG | 10100 fluorescence intensity (a.u.)
GTGAGGGTGTGGTTACAGTGGGTTGGTTTTTTTTCTCCCCCGGAGTCACCTAGTGCAG | 11800 fluorescence intensity (a.u.)
TATAGGCCACTTGTGCCTCGGCTCACGTTGACCTGCCTTACGGAGTCACCTAGTGCAG | 8170 fluorescence intensity (a.u.)
CATTCCGGTTGGTGTTTTTCGCTTGATTTGTACTACTATTCGGAGTCACCTAGTGCAG | 18500 fluorescence intensity (a.u.)
ATGATACTAGCGGAGCTCACTACTTACTATTAGTCAATGTCGGAGTCACCTAGTGCAG | 8330 fluorescence intensity (a.u.)
AGCTTCAACCTCTTGTAACTTTCCTTTGAGTATATCTCTCCGGAGTCACCTAGTGCAG | 10200 fluorescence intensity (a.u.)
TTCAAAATGTTTGACACCGTTGACTTTTTAACACATGATCCGGAGTCACCTAGTGCAG | 32400 fluorescence intensity (a.u.)
ATGGTGGGCTGTGGGTGCATGGTTTTGCTGGTCGCACCCACGGAGTCACCTAGTGCAG | 11100 fluorescence intensity (a.u.)
CCTTATACTGTCTCACTTGTCTCACACTGAAACCGTTTTCCGGAGTCACCTAGTGCAG | 8410 fluorescence intensity (a.u.)
TTATCACAGATTCACAGTCCTTTGCCTTCATAAACACCTCCGGAGTCACCTAGTGCAG | 65500 fluorescence intensity (a.u.)
TTTCATTTCACTCGCTGGCATTTCATCTCCTTGACCTATCCGGAGTCACCTAGTGCAG | 9400 fluorescence intensity (a.u.)
CTACTATCATATTTTTTAATAGATGACTCCGTTGACTTTTCGGAGTCACCTAGTGCAG | 16800 fluorescence intensity (a.u.)
GGGGCGCCGGGAAGGAGGGCGCTGTGTGGGAGGGAGGGAGCGGAGTCACCTAGTGCAG | 17100 fluorescence intensity (a.u.)
CCGTTGACTTTTTAACTAATGTTTAACCATTCATTTTATTCGGAGTCACCTAGTGCAG | 28900 fluorescence intensity (a.u.)
CTGATGGTGTTGGTGATGGTGGTGCGGGTGCGGCAGTTGACGGAGTCACCTAGTGCAG | 13200 fluorescence intensity (a.u.)
CGGGGCGTGAGGGGTTATGAGTATATTTGTATTTTTTTTTCGGAGTCACCTAGTGCAG | 18400 fluorescence intensity (a.u.)
TTTTTTTTTTTTGTTGGGCTTGTGACTTGTGGGGTGTGCACGGAGTCACCTAGTGCAG | 11600 fluorescence intensity (a.u.)
CTATCTTTTTCTCCATCTTTCTCTGTCCGTCCATTCACCCCGGAGTCACCTAGTGCAG | 8690 fluorescence intensity (a.u.)
